Screening results from PubChem BioAssay.
A selection: hits, their analogues and other compounds. The true share with any hit is near 2.8%.
PP5 primary: PP5 (human) phosphatase inhibition. P53041. purified PP5c, OMFP substrate fluorescence. inhibition, % at 6.7 µM. 320,000 compounds, 0.18% hits;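 active = inhibition above the campaign's mean inhibition across all tested compounds plus 3 SD, cut at about 9.5% in these data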;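 note: 0% = DMSO only and 100% = 100 µM cantharidin control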
IDE cell inh: inhibits human insulin-degrading enzyme in HEK cells; P14735; FAbetaB cleavage, fluorescence polarization; inhibition, % at 5.59 µM; 320,000 compounds, 0.41% hits;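 active = percent inhibition above the average of all tested compounds plus 3 SD, set per screening campaign, cut at about 16% in these data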;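 note: IDE supplied by intact live HEK cells; FP after avidin binding of uncleaved biotin substrate so inhibition keeps polarization high; 0% = DMSO wells and 100% = 60 µM reference IDE inhibitor Ii1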
PP1 counter: blocks human PP1-alpha phosphatase, a PP5 counter-screen. P62136. purified PP1alpha, OMFP fluorescence. inhibition, % at 6.7 µM. 320,000 compounds, 0.9% hits;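 active = inhibition above the mean inhibition of all tested compounds plus 3 SD, computed separately for each screening campaign, cut at about 15% in these data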
SKKanGAS inh: SKKanGAS growth inhibition; inhibition, % at 7.5 µM; 300,000 compounds, 1.3% hits; AID 1662; S. pyogenes SKKanGAS, kanamycin growth, BacTiter-Glo, 6 h;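 active = mean replicate score, as percent of positive control median, at least 50; inconclusive = mean below 50 but one replicate at or above 50; inactive = mean and every replicate below 50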;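 note: strain carries kanamycin resistance gene driven by streptokinase promoter and grows in 40 µg/ml kanamycin; loss of luminescence reflects streptokinase promoter inhibition or plain growth inhibition; 0% = median of DMSO wells and 100% = positive control at its reference dose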
IDE act: activators of human insulin-degrading enzyme in cells; P14735; HEK cells, FAbeta-B cleavage, fluorescence polarization; 0% vehicle, 100% cell-free pure enzyme wells; activation, % at 5.96 µM; 340,000 compounds, 0.073% hits; AID 493087;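 active = activation above the mean of all tested compounds plus 3 SD, set per screening campaign, cut at about 17% in these data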
Exocytosis inh: lytic granule exocytosis inhibition. TALL-104 LAMP-1 surface exposure, flow cytometry; cells stimulated with thapsigargin and PMA. inhibition, % at 10 µM. 360,000 compounds, 0.66% hits;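 active = inhibition above about 55%, limit read from the data; inconclusive = no clear call, values can overlap the other calls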
The depositor's hits bear a star; u = inconclusive; x = not tested or not shown.

SMILES	PP5 primary	IDE cell inh	PP1 counter	SKKanGAS inh	IDE act	Exocytosis inh
CN1/C(=C/C(=O)c2nc(S(C)(=O)=O)ncc2Cl)C(C)(C)c2ccccc21	2.6	3.5	-0.6	-32.4	0.3	57.7*
CC1CCN(C(=O)c2ccc3c(c2)NC(=O)/C(=C/c2ccccc2)S3)CC1	3.7	2.1	1.4	76.4*	-2.6	-2.5
CC(=O)c1cccc(Nc2nc(-c3cccc([N+](=O)[O-])c3)cs2)c1	1.3	2.9	16.1*	1.6	4.4	12.3
COc1ccccc1/C=C/C=N/n1c(-c2ccc(F)cc2)n[nH]c1=S	0.0	-2.0	-2.6	0.7	x	-2.3
CCN1CCCC1CNC(=O)c1ccc2c(c1)NC(=O)/C(=C\c1ccc(C)cc1)S2 (centres undefined)	0.7	5.3	1.6	9.2	3.5	60.7*
CCC(Sc1nc2ccsc2c(=O)n1Cc1ccc(C(=O)O)cc1)C(=O)Nc1ccc(C)c(Cl)c1 (centres undefined)	3.3	3.2	16.6*	-4.3	-2.9	-6.4
O=C(CCn1cnc(-c2ccccc2)c1-c1ccccc1)N/N=C/c1ccc(O)cc1	3.4	-2.4	2.1	12.6	3.3	11.3
O=c1c2ccccc2sn1-c1cc(S(=O)(=O)N2CCOCC2)ccc1N1CCCC1	0.6	51.3*	7.5	85.5*	-36.0	8.5
O=C(Cc1cccs1)NNC(=S)NC(=O)c1ccccc1	-2.0	-2.0	3.2	56.4*	4.9	-2.6
CCOC(=O)Cc1csc(SCC(=O)N2CCN(c3ccccc3)CC2)n1	x	-0.4	x	x	-5.2	1.2
COc1ccc(N=C2NC(=O)S/C2=C\c2ccc(N(C)C)cc2)cc1	1.5	30.2*	2.3	36.3	-25.5	1.2
COc1ccc(C2C=C(c3ccc(Cl)cc3)Nc3nc(NC(C)=O)nn32)cc1 (centres undefined)	3.1	20.3*	0.6	x	x	x
Cc1ccc(OCCSc2nc(NC(C)C)nc(NC(C)C)n2)cc1	3.0	-0.5	2.1	71.6*	6.0	4.2
CCC(C)NC(=O)c1c(N)n(/N=C/c2ccccn2)c2nc3ccccc3nc12 (centres undefined)	0.8	1.1	-0.9	86.6*	8.6	56.1*
CC1CCN(Cc2c(C(=O)N/N=C/c3cccc(C(F)(F)F)c3)nnn2-c2nonc2N)CC1	4.6	3.7	16.2*	8.5	-2.8	12.4
O=C(O)C1Nc2c(cccc2C(F)(F)F)C2C=CCC12 (centres undefined)	x	x	x	10.7	x	x
CC(NC(=O)CNC(=O)C(Cc1ccccc1)NC(=O)OCc1ccccc1)C(N)=O (centres undefined)	1.2	0.3	2.2	-4.0	3.6	0.4
Nc1[nH]n2c(=O)cc(-c3ccccc3)nc2c1N=Nc1ccccc1	2.1	-2.7	8.8	103.6*	5.2	0.3
CN(N=Nc1nc[nH]c1C(=O)NN)C1CCCCC1	x	x	x	x	-1.4	-7.0
CC(C)N(Cc1ccccc1)C(=O)COC(=O)C1CCN(S(=O)(=O)c2ccc3c(c2)OCCO3)CC1	-0.1	4.1	15.8*	2.2	-1.5	0.3
O=C(CN1C(=O)CCC1=O)Nc1cccc(NC(=O)CN2C(=O)CCC2=O)c1	-2.6	-6.7	-2.0	2.6	-0.9	-0.9
Cc1ccc(NC(=O)CCC(=O)N/N=C/c2ccccc2O)cc1	0.0	-0.4	-3.4	6.8	-2.4	-4.5
COCCN(C(=O)C1CC(=O)N(Cc2ccccc2)C1)c1nc(-c2ccc([N+](=O)[O-])cc2)cs1 (centres undefined)	1.9	0.7	16.7*	x	1.9	2.5
COc1cc(C(=O)Nc2sc3c(c2C(=O)NCc2ccco2)CCCC3)cc(OC)c1OC	2.7	0.7	2.3	-0.2	6.0	55.0
CCCCCCCC(=O)NNC(=O)c1c(O)c2ccccc2n(CCC)c1=O	2.8	2.9	-0.1	111.3*	7.1	0.2
CC(=O)Nc1ccc(S(=O)(=O)N(C)Cc2ccccc2)cc1	0.3	0.4	6.0	-7.7	-3.3	-0.7
COCCn1c(=O)[nH]c2cc(C(=O)Nc3cccc(C(C)=O)c3)ccc2c1=O	1.0	-7.3	-1.9	1.9	-1.6	-8.4
